25 molecules from PubChem BioAssay (NCATS) can be followed below.

Assay [1] is described as follows: AP1 Signaling Pathway (AID 357).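 Also: ME-180 reporter cells stimulated with EGF at its EC50 level; % is scaled to controls: 0 for no effect and ±100 for the full control effect.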 The note with it: ME-180 AP-1-bla reporter, EGF-induced, beta-lactamase ratio, 5 h; at 17.2 µM (top of the series) unless noted. The method in brief:
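Modulation of EGF-driven AP-1 transcription was assessed with a beta-lactamase reporter in ME-180 cells. Compound and EC50 EGF were co-incubated 5 hours at 37 °C before 2.5-hour CCF4 loading at room temperature and dual-emission reading.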

Assay [2] can be described thus: NFAT Signaling Pathway (AID 444).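 Also: carbachol stimulus at about its EC50 of 1 µM final; % is scaled to controls: 0 for no effect and ±100 for the full control effect.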 The note with it: Jurkat NFAT-bla M1, carbachol, beta-lactamase ratio, 5 h; at 17.2 µM (top of the series) unless noted. In short, it runs like this: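 Read-out: CCF4 FRET ratio (460 nm/530 nm) after 1 h RT dye loading, used for %activity and AC50 from titration series. Cells: Jurkat NFAT-β-lactamase/M1 line, treated with compound plus 1 uM carbachol for 5 h, 37 °C.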

Assay [3] is described as follows: Stat Signaling Pathway (AID 446).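 Also: ME-180 cervical cancer cells given 40 pM IL-6 alongside compound; SIE-controlled beta-lactamase reporter measured as 460/530 nm FRET emission ratio; % is scaled to controls: 0 for no effect and ±100 for the full control effect.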 To be noted: ME-180 (cervical carcinoma) SIE beta-lactamase reporter, IL-6 stimulated, 5 h; at 17.2 µM (top of the series) unless noted. The method in brief:
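Normalization used AC90 stimulation (300 pM IL-6) and AC90 inhibition (125 nM pan-JAK inhibitor at 40 pM IL-6). The underlying signal is SIE-driven beta-lactamase in ME-180 cells after 5 h IL-6 exposure with compound.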

Assay [4] addresses Glucocorticoid receptor (Homo sapiens) (UniProt P04150). The experiment in a line: GR-GFP Redistribution (AID 450;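 active = compounds whose dose series gives a full or clear partial fitted curve of increased nuclear translocation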; also: potency is read from the fitted curve at half-maximal effect).

A number with no mark means an inactive call. Records with an inconclusive call do not appear. Active and inactive are the calls of the source. Unless noted, calls follow the shape of the dose curve; as a rule, active = well fitted curve in either direction with a large enough effect (not every such curve was filed as active); inconclusive = small, poorly fitted or top-dose-only effect, or another doubt; inactive = flat fitted curve, though single readings scatter.

Chain of Glucocorticoid receptor (Homo sapiens) (P04150 whole entry, looked up): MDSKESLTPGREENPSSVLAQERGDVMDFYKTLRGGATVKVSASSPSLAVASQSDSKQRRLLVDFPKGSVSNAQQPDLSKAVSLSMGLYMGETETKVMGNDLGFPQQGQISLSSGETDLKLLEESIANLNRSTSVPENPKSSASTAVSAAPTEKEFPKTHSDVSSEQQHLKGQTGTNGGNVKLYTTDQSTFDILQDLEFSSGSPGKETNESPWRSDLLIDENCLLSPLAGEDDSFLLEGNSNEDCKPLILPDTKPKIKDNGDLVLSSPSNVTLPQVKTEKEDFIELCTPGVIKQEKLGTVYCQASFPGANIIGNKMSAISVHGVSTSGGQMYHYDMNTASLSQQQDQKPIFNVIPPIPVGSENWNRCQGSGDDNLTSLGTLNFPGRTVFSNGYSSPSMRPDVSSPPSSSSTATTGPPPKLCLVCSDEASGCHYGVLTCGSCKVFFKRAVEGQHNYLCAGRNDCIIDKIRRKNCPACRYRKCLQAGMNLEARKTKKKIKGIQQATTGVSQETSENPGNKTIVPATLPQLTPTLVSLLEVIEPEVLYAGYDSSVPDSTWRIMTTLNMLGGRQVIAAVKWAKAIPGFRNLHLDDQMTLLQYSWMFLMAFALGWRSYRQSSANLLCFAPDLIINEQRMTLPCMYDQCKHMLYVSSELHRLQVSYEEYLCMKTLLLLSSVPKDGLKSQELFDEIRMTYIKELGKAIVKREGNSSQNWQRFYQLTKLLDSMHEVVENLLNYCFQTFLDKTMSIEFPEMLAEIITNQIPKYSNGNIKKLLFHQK

For the molecule `CC(C)OC(=O)CC1=NC(=O)CS1`, the figures for the activity change, negative = inhibition in assay [1] and in assay [2] were 3.43% and 8.36%, respectively. Further, the activity, negative = inhibition in assay [3] is 9.47%. For the same molecule, in assay [4], the Potency was > 20.6 µM.
For `COc1ccc(CNC(=O)[C@H](C)NC(=O)C2CCN(S(=O)(=O)c3ccc(C)cc3)CC2)cc1`, in that order: 0.123%, 0.0617%, 2.4% and > 20.6 µM.
As to `CCOc1ccc(C2CC(c3ccccc3)Nc3nc(N)nn32)cc1` (stereo not given), the activity change, negative = inhibition is -4.28% in assay [1] and 6.92% in assay [2]. Besides, the activity, negative = inhibition in assay [3] was -1.31%. Further, the Potency in assay [4] was > 20.6 µM.
Take `Cc1nc(SCC(=O)Nc2ccc3c(c2)OCO3)c(C#N)c2c1CCCC2`: the values for the activity change, negative = inhibition in assay [1] and in assay [2] were -14.5% and -1.28%, respectively. Moreover, the activity, negative = inhibition in assay [3] was -15.4%. The Potency in assay [4] is > 20.6 µM.
Regarding `CCCOc1ccc(-c2nnc(N)s2)cc1`, the activity change, negative = inhibition was 9.15% in assay [1] and 2.03% in assay [2]. The activity, negative = inhibition in assay [3] was 5.95%. Moreover, in assay [4], the Potency was > 20.6 µM.
As for `CCOC(=O)CCNc1n[nH]c(=O)[nH]c1=O`, the figures for the activity change, negative = inhibition in assay [1] and in assay [2] were 7.71% and 7.29%, respectively. Further, in assay [3], the activity, negative = inhibition is -2.32%. The Potency in assay [4] was > 20.6 µM.
As to `O=C1[C@@H]2[C@H](C(=O)N1O)[C@H]1C=C[C@@H]2C1`, the values for the activity change, negative = inhibition in assay [1] and in assay [2] were 5.39% and -15.3%, respectively. The activity, negative = inhibition in assay [3] is 10.4%. For the same molecule, the Potency in assay [4] was > 20.6 µM.
As to `CCCCN(C(=O)CCC(=O)O)C1CC(=O)N(c2ccc(OCCC)cc2)C1=O` (stereo not given), the values for the activity change, negative = inhibition in assay [1] and in assay [2] were 0.952% and -3.79%, respectively. In addition, the activity, negative = inhibition in assay [3] was 5.12%. In assay [4], the Potency is > 20.6 µM.
`COC(=O)c1nn2c(C(F)(F)F)cc(-c3ccc(Br)o3)nc2c1Br`: the activity change, negative = inhibition is 0.345% in assay [1] and -16.6% in assay [2]. For the same molecule, the activity, negative = inhibition in assay [3] was 0.255%. The Potency in assay [4] is > 20.6 µM.
Turning to `O=C(O)C1[C@H]2C(=O)N(Cc3cccs3)C[C@]23C=C[C@H]1O3` (stereo not given in full), the activity change, negative = inhibition in assay [1] was 4.68%; in assay [2], -3.3%. Also, the activity, negative = inhibition in assay [3] is 2.6%. Moreover, the Potency in assay [4] is > 20.6 µM.
For `CCc1[nH]c(=O)c(C#N)c2c1CCCC2`, in that order: 3.3%, -7.46%, 4.68% and > 20.6 µM.
For `Cc1cc(C)nc(NC2=NCC(=O)N2c2ccccc2)n1`, in that order: 13.1%, -8.71%, 9% and > 20.6 µM.
On to `Cc1ccc(NC(=O)Cn2nc(C)c3ccccc3c2=O)cc1`, for which the activity change, negative = inhibition was 14.3% in assay [1] and 10.1% in assay [2]. Besides, the activity, negative = inhibition in assay [3] was 6.34%. Also, the Potency in assay [4] is > 20.6 µM.
With `Cc1ccc(S(=O)(=O)N(CC(O)CN(C)C)c2ccccc2)cc1` (stereo not given), the activity change, negative = inhibition in assay [1] was 6.2%; in assay [2], -0.131%. For the same molecule, the activity, negative = inhibition in assay [3] was 7.64%. Moreover, the Potency in assay [4] is > 20.6 µM.
`N#Cc1c(SCC(=O)O)nc(N2CCCCC2)c2c1CCCC2`: the activity change, negative = inhibition in assay [1] was 6.2%; in assay [2], 10.4%. The activity, negative = inhibition in assay [3] is -7.23%. In addition, the Potency in assay [4] was > 20.6 µM.
For `CCCc1nc2n[nH]c(N)c2c2c1COC(C)(C)C2`, in that order: 2.75%, -0.018%, 2.38% and > 20.6 µM.
For `CCNc1nc(Oc2ccccc2)nc(OC(C)C(=O)OCC)n1` (stereo not given), in that order: -1.07%, 6.54%, 1.47% and > 20.6 µM.
For `C1CNCCNCCNCCN1`, in that order: -9.33%, 6.5%, -0.788% and > 20.6 µM.
With `N=c1ncn(CC(O)CN2CCOCC2)c2nc(N3CCOCC3)[nH]c12` (stereo not given), the values for the activity change, negative = inhibition in assay [1] and in assay [2] were 6.34% and -3.22%, respectively. In addition, the activity, negative = inhibition in assay [3] is 13.6%. In addition, in assay [4], the Potency is > 20.6 µM.
For `CC1(C)Cc2c(C#N)c(NCCN3CCOCC3)nc(-c3ccco3)c2CO1`, in that order: -12.2%, 5.08%, -0.141% and > 20.6 µM.
For `O=C(O)C1CC(=O)N(Cc2cccs2)C1` (stereo not given), in that order: -0.708%, -5.3%, 7.75% and > 20.6 µM.
Turning to `COc1cc([C@@H]2[C@H]3CN(C)CC=C3C(C#N)=C(N)C2(C#N)C#N)cc2c1OCO2`, the activity change, negative = inhibition in assay [1] is -11%; in assay [2], 9.82%. For the same molecule, in assay [3], the activity, negative = inhibition was 10.9%. The Potency in assay [4] was > 20.6 µM.
For `CCOC(=O)C1CSc2[nH]c(=O)sc2C1c1ccccc1` (stereo not given), in that order: 0.248%, -1.24%, -1.01% and > 20.6 µM.
For `COc1cc(C(=O)Nc2ccccn2)cc(OC)c1OC`, in that order: 1.72%, 12%, 25.9% and > 20.6 µM.
For `CC(=O)[C@@]1(O)CC[C@H]2[C@@H]3CCC4=CC(=O)CC[C@]4(C)[C@H]3[C@@H](O)C[C@@]21C`, in that order: 3.13%, -20.8%, 4.29% and 0.0133 µM (active).
